Source: ChEMBL document CHEMBL2218924, “A broad activity screen in support of a chemogenomic map for kinase signalling research and drug discovery” (Biochem J, 2013)

Assays:
[1] = molecular target: Serine/threonine-protein kinase SIK1 (Homo sapiens) (UniProt P57059); details: at 10 µM
[2] = molecular target: SRSF protein kinase 1 (Homo sapiens) (UniProt Q96SB4); details: at 1 µM
[3] = molecular target: SRSF protein kinase 1 (Homo sapiens) (UniProt Q96SB4); details: at 10 µM
[4] = molecular target: SRSF protein kinase 2 (Homo sapiens) (UniProt P78362); details: at 1 µM
[5] = molecular target: Serine/threonine-protein kinase 33 (Homo sapiens) (UniProt Q9BYT3); details: at 1 µM
[6] = molecular target: Serine/threonine-protein kinase 33 (Homo sapiens) (UniProt Q9BYT3); details: at 10 µM
[7] = molecular target: Serine/threonine-protein kinase PLK2 (Homo sapiens) (UniProt Q9NYY3); details: at 1 µM
[8] = molecular target: Serine/threonine-protein kinase PLK2 (Homo sapiens) (UniProt Q9NYY3); details: at 10 µM
[9] = molecular target: Tyrosine-protein kinase SYK (Homo sapiens) (UniProt P43405); details: at 1 µM
[10] = molecular target: SRSF protein kinase 2 (Homo sapiens) (UniProt P78362); details: at 10 µM

Chain of Serine/threonine-protein kinase SIK1 (Homo sapiens) (P57059 whole entry): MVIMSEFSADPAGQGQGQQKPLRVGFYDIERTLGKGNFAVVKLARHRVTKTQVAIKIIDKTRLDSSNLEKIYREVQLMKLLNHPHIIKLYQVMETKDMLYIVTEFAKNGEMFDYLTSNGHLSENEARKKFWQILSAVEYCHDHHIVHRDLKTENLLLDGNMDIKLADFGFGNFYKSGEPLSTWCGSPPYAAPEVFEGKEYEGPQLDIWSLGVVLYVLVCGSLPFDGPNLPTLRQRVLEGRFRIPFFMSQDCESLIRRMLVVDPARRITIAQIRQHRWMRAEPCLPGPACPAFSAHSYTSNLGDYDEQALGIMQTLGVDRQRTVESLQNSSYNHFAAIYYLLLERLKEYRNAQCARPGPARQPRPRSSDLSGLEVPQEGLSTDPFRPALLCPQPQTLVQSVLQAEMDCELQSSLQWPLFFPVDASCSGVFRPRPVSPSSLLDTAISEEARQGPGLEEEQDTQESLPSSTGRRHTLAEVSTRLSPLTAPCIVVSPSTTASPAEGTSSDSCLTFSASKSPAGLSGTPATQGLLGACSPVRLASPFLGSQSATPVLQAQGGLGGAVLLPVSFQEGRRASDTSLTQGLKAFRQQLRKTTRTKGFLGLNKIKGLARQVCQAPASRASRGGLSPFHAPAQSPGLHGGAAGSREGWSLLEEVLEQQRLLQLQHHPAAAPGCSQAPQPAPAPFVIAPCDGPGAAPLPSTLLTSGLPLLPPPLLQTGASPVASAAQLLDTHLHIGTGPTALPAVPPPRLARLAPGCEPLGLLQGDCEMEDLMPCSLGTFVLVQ
Chain of Serine/threonine-protein kinase 33 (Homo sapiens) (Q9BYT3 whole entry, looked up): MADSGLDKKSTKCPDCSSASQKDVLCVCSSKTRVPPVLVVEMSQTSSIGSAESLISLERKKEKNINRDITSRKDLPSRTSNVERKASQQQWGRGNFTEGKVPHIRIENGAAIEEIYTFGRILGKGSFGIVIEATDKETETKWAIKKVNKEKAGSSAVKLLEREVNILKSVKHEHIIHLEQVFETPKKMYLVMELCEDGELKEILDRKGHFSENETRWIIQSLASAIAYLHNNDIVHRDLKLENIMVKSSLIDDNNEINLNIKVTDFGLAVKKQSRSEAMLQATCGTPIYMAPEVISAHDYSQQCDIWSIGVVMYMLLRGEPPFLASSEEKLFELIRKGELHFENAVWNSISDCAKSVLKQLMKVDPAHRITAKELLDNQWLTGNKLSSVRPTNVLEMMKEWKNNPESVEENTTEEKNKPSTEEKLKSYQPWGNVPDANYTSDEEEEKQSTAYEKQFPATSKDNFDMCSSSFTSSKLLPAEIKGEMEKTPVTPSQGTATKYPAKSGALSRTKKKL
Chain of SRSF protein kinase 2 (Homo sapiens) (P78362 whole entry, looked up): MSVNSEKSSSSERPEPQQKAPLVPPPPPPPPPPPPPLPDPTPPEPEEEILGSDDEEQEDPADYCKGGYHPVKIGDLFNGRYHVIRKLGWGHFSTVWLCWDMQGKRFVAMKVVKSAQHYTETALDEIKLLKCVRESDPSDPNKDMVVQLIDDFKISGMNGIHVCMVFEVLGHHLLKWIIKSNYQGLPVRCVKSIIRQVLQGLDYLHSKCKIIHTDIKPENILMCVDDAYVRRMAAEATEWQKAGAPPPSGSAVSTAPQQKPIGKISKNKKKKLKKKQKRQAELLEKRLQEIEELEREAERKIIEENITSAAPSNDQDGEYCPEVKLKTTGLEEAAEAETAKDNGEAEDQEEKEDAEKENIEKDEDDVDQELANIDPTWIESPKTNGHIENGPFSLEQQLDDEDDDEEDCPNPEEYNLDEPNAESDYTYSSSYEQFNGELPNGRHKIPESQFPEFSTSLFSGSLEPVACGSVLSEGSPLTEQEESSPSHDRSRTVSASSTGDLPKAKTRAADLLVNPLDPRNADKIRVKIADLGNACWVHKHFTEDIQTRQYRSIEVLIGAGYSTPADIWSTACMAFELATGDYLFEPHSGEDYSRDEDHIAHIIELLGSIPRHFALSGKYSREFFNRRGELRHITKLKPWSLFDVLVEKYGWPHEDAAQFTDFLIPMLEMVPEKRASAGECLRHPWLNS
Chain of SRSF protein kinase 1 (Homo sapiens) (Q96SB4 whole entry): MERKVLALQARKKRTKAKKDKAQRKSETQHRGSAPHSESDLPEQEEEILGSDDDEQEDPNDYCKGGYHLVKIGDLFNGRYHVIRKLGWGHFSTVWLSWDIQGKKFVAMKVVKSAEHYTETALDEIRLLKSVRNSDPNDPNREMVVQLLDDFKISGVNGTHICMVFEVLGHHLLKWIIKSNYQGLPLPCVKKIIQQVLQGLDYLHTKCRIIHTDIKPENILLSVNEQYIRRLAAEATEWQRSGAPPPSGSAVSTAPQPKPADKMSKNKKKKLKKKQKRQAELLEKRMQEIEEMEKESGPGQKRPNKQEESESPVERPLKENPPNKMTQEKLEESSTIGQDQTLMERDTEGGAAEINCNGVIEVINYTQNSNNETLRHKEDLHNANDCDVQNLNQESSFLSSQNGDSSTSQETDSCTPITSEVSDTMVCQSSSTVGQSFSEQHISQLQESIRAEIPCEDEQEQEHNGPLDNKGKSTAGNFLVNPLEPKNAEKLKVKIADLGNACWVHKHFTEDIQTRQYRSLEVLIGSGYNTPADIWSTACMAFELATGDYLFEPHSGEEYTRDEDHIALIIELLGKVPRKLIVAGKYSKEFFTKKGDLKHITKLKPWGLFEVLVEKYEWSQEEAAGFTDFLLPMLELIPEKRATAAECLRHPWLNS
Chain of Serine/threonine-protein kinase PLK2 (Homo sapiens) (Q9NYY3 whole entry, looked up): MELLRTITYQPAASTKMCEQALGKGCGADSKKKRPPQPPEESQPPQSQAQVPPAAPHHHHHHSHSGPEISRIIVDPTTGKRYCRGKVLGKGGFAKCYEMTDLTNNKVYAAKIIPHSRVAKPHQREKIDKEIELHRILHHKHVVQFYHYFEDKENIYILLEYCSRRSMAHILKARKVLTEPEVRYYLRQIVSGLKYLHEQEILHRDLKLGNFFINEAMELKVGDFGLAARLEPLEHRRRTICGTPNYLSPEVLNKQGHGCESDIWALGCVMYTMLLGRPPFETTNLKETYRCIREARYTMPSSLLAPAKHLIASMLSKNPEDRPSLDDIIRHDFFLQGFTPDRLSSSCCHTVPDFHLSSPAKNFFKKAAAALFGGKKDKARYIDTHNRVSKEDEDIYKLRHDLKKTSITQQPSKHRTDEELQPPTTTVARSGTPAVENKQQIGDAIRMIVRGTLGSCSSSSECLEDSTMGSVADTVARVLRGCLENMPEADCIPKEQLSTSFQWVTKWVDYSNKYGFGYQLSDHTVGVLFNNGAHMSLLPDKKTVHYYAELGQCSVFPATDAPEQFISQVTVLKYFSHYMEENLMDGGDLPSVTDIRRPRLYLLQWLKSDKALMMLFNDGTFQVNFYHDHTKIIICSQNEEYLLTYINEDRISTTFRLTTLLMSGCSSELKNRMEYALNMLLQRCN

SMILES | residual activity [1] [%] | residual activity [2] [%] | residual activity [3] [%] | residual activity [4] [%] | residual activity [5] [%] | residual activity [6] [%] | residual activity [7] [%] | residual activity [8] [%] | residual activity [9] [%] | residual activity [10] [%]
Nc1ncnc2[nH]nc(Nc3ccc(F)cc3)c12 | 6 | 95 | 79 | 104 | 100 | 94 | 102 | 95 | 91 | –
COc1ccc(Cl)cc1NC(=O)Nc1cc(C)nc2ccccc12 | 134 | – | – | 94 | 99 | 98 | – | – | – | 86
Nc1n[nH]c2nc3ccccc3nc12 | 72 | – | – | 94 | 98 | 83 | 99 | 68 | – | 82
COc1cc2c(cc1OC)-c1n[nH]c(Nc3cccc(F)c3)c1C2 | 5 | – | 105 | – | – | – | – | – | 117 | –
Nc1nc(Nc2ccc(S(N)(=O)=O)cc2)nn1C(=O)c1c(F)cccc1F | 6 | 56 | 7 | – | – | 76 | 96 | 60 | 47 | –
CCCC(=O)Oc1ccc2[nH]c(C(=O)c3cc4ccccc4[nH]3)cc2c1 | 54 | 104 | 103 | 103 | 92 | 91 | 102 | 107 | 126 | 87
CSc1nc(-c2ccc(F)cc2)c(-c2ccnc(NC(C)c3ccccc3)c2)[nH]1 (stereo not drawn) | 87 | 94 | 84 | 91 | 92 | 93 | – | 87 | 101 | 87
CCOC(=O)c1c(C)[nH]c(/C=C2\C(=O)Nc3ccccc32)c1C | 91 | 92 | 97 | 93 | 89 | 97 | – | – | – | 89
NC(=O)Nc1sc(-c2ccc(F)cc2)cc1C(N)=O | 5 | 105 | 78 | 102 | 89 | 63 | 101 | 73 | – | 75
N#C/C(=C\c1ccc(O)c(O)c1)C(=O)NCc1ccccc1 | 1 | 100 | – | – | – | – | – | – | 127 | –
O=C1NC(=O)C(c2c[nH]c3ccccc23)=C1c1c[nH]c2ccccc12 | 7 | 63 | 6 | 74 | – | 71 | – | – | 120 | 22
O=S(=O)(NCCNC/C=C/c1ccc(Br)cc1)c1cccc2cnccc12 | 57 | – | – | – | – | – | – | – | – | –
Nc1ncnc2c1c(-c1ccc(Oc3ccccc3)cc1)cn2C1CCCC1 | 27 | 104 | 103 | 93 | 87 | 57 | 97 | 93 | 109 | 90
O=C1NC(=O)c2c1c1c3ccccc3[nH]c1n1cncc21 | 44 | 91 | 76 | 103 | 79 | 70 | 38 | 38 | 60 | 72
COc1cc2nccc(Oc3ccc(NC(=S)NC(=O)c4ccccc4C)cc3)c2cc1OC | 37 | 102 | 96 | 100 | 97 | 90 | 72 | 35 | 99 | 91
CCCCc1c(-c2ccc(O)cc2)[nH]c2nccnc12 | 36 | – | – | 91 | 99 | 62 | 100 | 86 | 50 | 90
COc1ccc2c(c1)c(C1=C(c3c[nH]c4ccccc34)C(=O)NC1=O)cn2CCCN(C)C | 34 | 97 | 56 | – | 71 | 22 | – | – | 113 | –
CC(C)c1nn(-c2c(Cl)cccc2Cl)c2nc(Cc3ccc(OCCO)cc3)[nH]c(=O)c12 | 61 | 88 | 37 | 83 | 105 | 61 | 100 | 92 | 101 | 43
CC(C)(C)n1nc(Cc2cccc3ccccc23)c2c(N)ncnc21 | 49 | 103 | 101 | 99 | 92 | 100 | 103 | 95 | 104 | 94
O=C1Cc2c([nH]c3ccc([N+](=O)[O-])cc23)-c2ccccc2N1 | 68 | 105 | – | – | – | – | – | – | – | –
O=C1Nc2ccc(Cl)cc2/C1=C/c1cc(Cl)c(O)c(Cl)c1 | 71 | – | – | 100 | 88 | 94 | 94 | 92 | 96 | 69

SMILES | residual activity [1] [%] | residual activity [2] [%] | residual activity [3] [%] | residual activity [4] [%] | residual activity [5] [%] | residual activity [6] [%] | residual activity [7] [%] | residual activity [8] [%] | residual activity [9] [%] | residual activity [10] [%]
O=C(c1cc2cc(O)ccc2[nH]1)c1cc2cc(O)ccc2[nH]1 | 8 | 81 | 79 | – | 83 | 62 | – | 78 | 82 | 71
Cn1sc(=O)n(Cc2ccccc2)c1=O | 83 | 83 | 91 | 93 | 95 | 88 | – | – | – | 76
O=c1cc(N2CCOCC2)oc2c1ccc1ccccc12 | 93 | 99 | 93 | 97 | 93 | 101 | 98 | 85 | – | 97
O=c1cc(N2CCNCC2)oc2c(-c3ccccc3)cccc12 | 8 | 99 | 85 | 91 | 98 | 93 | 99 | 95 | – | 93
CCN(CC)CCNC(=O)c1c(C)[nH]c(/C=C2\C(=O)Nc3ccc(Cl)cc32)c1C | 5 | – | – | 98 | 33 | 6 | 98 | 58 | – | 78
NC(=O)c1cccc(-c2cc(Nc3ccc(OC(F)(F)F)cc3)ncn2)c1 | 7 | – | 97 | – | – | – | – | – | – | –
O=C(O)/C=C/c1cc(Br)c(Br)c(Br)c1Br | 98 | – | – | 103 | 103 | 99 | 39 | – | 108 | 89
CC(C)(C)c1nc2c3ccc(F)cc3c3c(=O)[nH]ccc3c2[nH]1 | 42 | 99 | – | – | 34 | 24 | 49 | 44 | – | 73
CCCCc1c(-c2ccc(OC)cc2)[nH]c2nccnc12 | 78 | 118 | 106 | 90 | 106 | – | – | – | 37 | 84
CN([C@@H](Cc1ccc(OS(=O)(=O)c2cccc3cnccc23)cc1)C(=O)N1CCN(c2ccccc2)CC1)S(=O)(=O)c1cccc2cnccc12 | 124 | – | 86 | – | – | – | 100 | 99 | – | –
Fc1ccc(-c2nc3n(c2-c2ccncc2)CCS3)cc1 | – | – | 93 | – | – | – | – | – | – | 79
O=C(CCCc1ccc(-c2ccccc2F)cc1)Nc1ccc(O)cc1 | – | – | – | 106 | 100 | 108 | 109 | 106 | 100 | 100
O=C(Nc1nc2ccccc2n1CCN1CCOCC1)c1cccc([N+](=O)[O-])c1 | 73 | – | – | 79 | 83 | 88 | – | – | 123 | 74
Nc1nccc(-c2c(-c3ccc(F)cc3)ncn2C2CCNCC2)n1 | 54 | – | – | – | – | – | – | – | – | 70
O=C(NC(NC(=S)Nc1ccc(F)c([N+](=O)[O-])c1)C(Cl)(Cl)Cl)C(c1ccccc1)c1ccccc1 (stereo not drawn) | – | – | 92 | – | 98 | 91 | 90 | 87 | – | 98
CCN1/C(=C/C(C)=O)Sc2ccc(OC)cc21 | – | – | – | – | 82 | 58 | – | – | – | –
O=C1NC(=O)C(c2cn(CCCn3ccnc3)c3ccccc23)=C1Nc1ccccc1 | 36 | – | – | – | 75 | 32 | – | – | 105 | –
COc1ccc(CNC(=O)Nc2ncc([N+](=O)[O-])s2)cc1 | – | – | – | – | – | – | – | – | – | 78
Cc1cc(C)c(/C=C2\C(=O)Nc3ccccc32)[nH]1 | – | 104 | – | – | 69 | 47 | – | – | – | –
Nc1ncnc2c1cnn2-c1ccccc1 | 138 | – | – | – | 97 | 100 | – | 97 | – | 97
Cn1c2ccccc2c2c3c(c4c5ccccc5n(CCC#N)c4c21)CNC3=O | 24 | – | – | – | 6 | 14 | – | – | 3 | –

SMILES | residual activity [1] [%] | residual activity [2] [%] | residual activity [3] [%] | residual activity [4] [%] | residual activity [5] [%] | residual activity [6] [%] | residual activity [7] [%] | residual activity [8] [%] | residual activity [9] [%] | residual activity [10] [%]
O=C(c1ccccc1)c1ccc(N2CCOCC2)cc1O | 95 | – | – | 100 | 89 | 98 | – | – | 124 | 94
CC(C)N(CCC(=O)c1ccc2ccccc2c1)Cc1ccccc1 | – | – | – | – | – | – | – | – | 127 | 85
CC(C)[C@H](CO)Nc1nc(Nc2cc(N)cc(Cl)c2)c2ncn(C(C)C)c2n1 | 18 | – | – | – | 96 | 62 | – | – | – | –
O=c1cc(N2CCOCC2)oc2c(-c3ccccc3)cccc12 | – | – | – | – | – | 78 | – | – | – | –
CN(C)S(=O)(=O)c1ccc2c(c1)/C(=C/c1cc3c([nH]1)CCCC3)C(=O)N2 | – | 20 | 8 | 34 | 85 | 93 | – | – | 97 | 14
NC(=O)c1ccc(-c2nc(-c3ccc4c(c3)OCCO4)c(-c3ccccn3)[nH]2)cc1 | – | – | – | 91 | – | – | 93 | 100 | – | 95
N#Cc1c(NC(=O)c2cccc3ccccc23)sc2c1CCCC2 | – | – | – | – | – | 92 | – | – | – | 92
COc1cc2nccc(Oc3ccc(NC(=O)Nc4cc(C)on4)c(Cl)c3)c2cc1OC | – | 98 | – | 99 | 81 | 73 | 105 | 98 | – | –
O=c1c(-c2ccc(F)cc2)c(-c2ccncc2)[nH]n1-c1ccc(Cl)cc1 | – | – | – | – | – | – | – | – | 41 | –
COc1cc2ncnc(Nc3cccc(Cl)c3)c2cc1OC | – | 101 | 108 | 104 | – | – | 109 | 82 | 121 | –
O=C1NC(=O)C(c2cn(CCCO)c3ncccc23)=C1c1cnccn1 | 84 | – | – | – | – | – | – | – | 93 | –
COc1ccc(-c2cnc3c(-c4ccsc4)cnn3c2)cc1 | 2 | – | – | – | 95 | 96 | – | – | 127 | –
O=C1Cc2c([nH]c3ccc(Br)cc23)-c2ccccc2N1 | 36 | – | – | – | 97 | 81 | 99 | 91 | 72 | –
Oc1cccc(-c2nc(N3CCOCC3)c3oc4ncccc4c3n2)c1 | -1 | – | – | – | – | – | – | 98 | 131 | –
O=C1Nc2ccccc2/C1=C\c1c(Cl)[nH]c2ccccc12 | – | – | – | 100 | 99 | 85 | 99 | 80 | – | 83
COc1ccc(COc2ccc(Cc3cnc(N)nc3N)cc2OC)cc1 | 111 | – | – | – | – | – | – | – | 118 | –
O=C1C(Cl)=C(N2C(=O)CCC2=O)C(=O)c2ccccc21 | 98 | – | – | – | – | – | 100 | 90 | 100 | 88
NCCNc1ncc(C(N)=O)c(Nc2cccc(C(F)(F)F)c2)n1 | 20 | – | – | – | – | – | – | – | 6 | –
c1ccc(-c2cnc(Nc3ccc(OCCN4CCCC4)cc3)s2)cc1 | 10 | – | – | – | – | – | – | – | 129 | –
N#C/C(=C1/Nc2ccccc2S1)c1ccnc(NCCc2cccnc2)n1 | 78 | – | – | – | – | – | 97 | 71 | – | –
